Assay results taken from the supplement of paper PMC7724964.

Key:
Experiment in all cases: phage ELISA signal ratio (GST-PRM binding over GST background); higher = stronger binding of peptide-phage to the PRM
[1] = biological target: T1, MYL6 4-151 EF-hand_6 (domain begin residue: 4, domain end residue: 151), P60660
T1 chain: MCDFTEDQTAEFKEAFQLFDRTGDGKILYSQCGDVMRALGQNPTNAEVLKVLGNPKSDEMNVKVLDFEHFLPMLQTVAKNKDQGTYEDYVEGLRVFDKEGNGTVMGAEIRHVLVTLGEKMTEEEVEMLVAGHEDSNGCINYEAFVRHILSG
How it was run: (§1)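 Human peptide recognition domains were expressed in 96-well plates as fusions to the C-terminus of glutathione S-transferase (GST) and selected against an M13 phage library displaying randomized hexadecapeptides, cysteine-free and glycine-flanked, on the gene-8 major coat protein. Five selection rounds were run, and approximately 48 individual clones from rounds 4 and 5 were tested by phage ELISA. Each value is the ELISA signal on the GST-domain fusion divided by the signal on GST alone. Positive clones were sequenced.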

[2] = biological target: T2, NFKBIA 70-282 EF-hand_6 (domain begin residue: 70, domain end residue: 282), P25963
T2 chain: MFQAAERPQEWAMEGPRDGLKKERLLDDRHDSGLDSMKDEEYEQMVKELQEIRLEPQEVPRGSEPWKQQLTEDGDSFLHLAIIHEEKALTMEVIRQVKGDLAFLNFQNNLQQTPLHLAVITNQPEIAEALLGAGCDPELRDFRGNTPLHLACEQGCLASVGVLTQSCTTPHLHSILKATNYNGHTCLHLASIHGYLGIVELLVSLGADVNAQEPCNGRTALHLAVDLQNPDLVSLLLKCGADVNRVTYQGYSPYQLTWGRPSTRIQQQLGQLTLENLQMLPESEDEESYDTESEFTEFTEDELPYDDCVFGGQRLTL
How it was run: as §1

[3] = biological target: T3, NUP98 730-880 Nucleoporin2 (domain begin residue: 730, domain end residue: 880), P52948
T3 chain: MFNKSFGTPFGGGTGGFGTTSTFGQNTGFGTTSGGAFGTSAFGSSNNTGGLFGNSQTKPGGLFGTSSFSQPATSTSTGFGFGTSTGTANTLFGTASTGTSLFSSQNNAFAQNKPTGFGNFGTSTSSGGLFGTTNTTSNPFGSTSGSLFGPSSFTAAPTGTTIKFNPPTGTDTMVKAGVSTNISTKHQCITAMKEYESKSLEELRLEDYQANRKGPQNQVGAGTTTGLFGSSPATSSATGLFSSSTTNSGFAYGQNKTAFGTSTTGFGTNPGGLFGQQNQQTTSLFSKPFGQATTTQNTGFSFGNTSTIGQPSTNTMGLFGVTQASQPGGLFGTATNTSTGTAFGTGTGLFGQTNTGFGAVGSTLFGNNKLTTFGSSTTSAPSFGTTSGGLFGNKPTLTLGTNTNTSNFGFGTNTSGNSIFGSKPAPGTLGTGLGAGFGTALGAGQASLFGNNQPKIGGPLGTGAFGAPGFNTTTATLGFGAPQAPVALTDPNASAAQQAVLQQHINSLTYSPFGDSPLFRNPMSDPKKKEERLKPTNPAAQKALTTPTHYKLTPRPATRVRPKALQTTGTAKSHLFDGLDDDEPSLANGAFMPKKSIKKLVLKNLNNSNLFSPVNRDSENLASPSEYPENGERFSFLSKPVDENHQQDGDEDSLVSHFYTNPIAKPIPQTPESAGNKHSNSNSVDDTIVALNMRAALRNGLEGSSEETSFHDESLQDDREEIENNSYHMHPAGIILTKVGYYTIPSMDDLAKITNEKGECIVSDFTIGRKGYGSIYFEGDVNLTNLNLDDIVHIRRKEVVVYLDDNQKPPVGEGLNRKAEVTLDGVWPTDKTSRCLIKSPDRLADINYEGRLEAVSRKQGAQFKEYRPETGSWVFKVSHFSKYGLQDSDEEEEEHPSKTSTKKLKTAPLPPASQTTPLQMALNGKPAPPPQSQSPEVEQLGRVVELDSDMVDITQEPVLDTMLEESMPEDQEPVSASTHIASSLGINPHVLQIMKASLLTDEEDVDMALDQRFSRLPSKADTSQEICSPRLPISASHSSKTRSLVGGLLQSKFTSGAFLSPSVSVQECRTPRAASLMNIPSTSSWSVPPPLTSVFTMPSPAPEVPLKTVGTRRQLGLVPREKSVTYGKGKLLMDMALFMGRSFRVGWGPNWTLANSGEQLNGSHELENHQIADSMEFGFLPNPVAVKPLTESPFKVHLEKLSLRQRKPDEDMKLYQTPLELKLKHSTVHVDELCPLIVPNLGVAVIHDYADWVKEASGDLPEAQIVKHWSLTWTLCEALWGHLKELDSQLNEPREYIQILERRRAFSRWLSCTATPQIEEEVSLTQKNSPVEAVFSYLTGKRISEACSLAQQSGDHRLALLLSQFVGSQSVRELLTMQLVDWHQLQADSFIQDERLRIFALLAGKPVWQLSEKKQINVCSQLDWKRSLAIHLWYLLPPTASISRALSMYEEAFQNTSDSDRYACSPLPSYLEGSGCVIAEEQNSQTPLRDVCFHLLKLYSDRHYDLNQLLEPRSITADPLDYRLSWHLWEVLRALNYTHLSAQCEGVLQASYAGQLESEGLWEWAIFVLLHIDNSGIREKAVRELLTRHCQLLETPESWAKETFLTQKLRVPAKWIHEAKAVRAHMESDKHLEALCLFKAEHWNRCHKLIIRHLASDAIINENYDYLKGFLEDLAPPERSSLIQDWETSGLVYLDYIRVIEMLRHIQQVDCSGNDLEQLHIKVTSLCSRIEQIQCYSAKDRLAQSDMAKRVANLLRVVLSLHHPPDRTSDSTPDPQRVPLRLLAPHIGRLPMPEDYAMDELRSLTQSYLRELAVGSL
How it was run: as §1

[4] = biological target: T4, NR4A2 327-598 Hormone_recep (domain begin residue: 327, domain end residue: 598), P43354
T4 chain: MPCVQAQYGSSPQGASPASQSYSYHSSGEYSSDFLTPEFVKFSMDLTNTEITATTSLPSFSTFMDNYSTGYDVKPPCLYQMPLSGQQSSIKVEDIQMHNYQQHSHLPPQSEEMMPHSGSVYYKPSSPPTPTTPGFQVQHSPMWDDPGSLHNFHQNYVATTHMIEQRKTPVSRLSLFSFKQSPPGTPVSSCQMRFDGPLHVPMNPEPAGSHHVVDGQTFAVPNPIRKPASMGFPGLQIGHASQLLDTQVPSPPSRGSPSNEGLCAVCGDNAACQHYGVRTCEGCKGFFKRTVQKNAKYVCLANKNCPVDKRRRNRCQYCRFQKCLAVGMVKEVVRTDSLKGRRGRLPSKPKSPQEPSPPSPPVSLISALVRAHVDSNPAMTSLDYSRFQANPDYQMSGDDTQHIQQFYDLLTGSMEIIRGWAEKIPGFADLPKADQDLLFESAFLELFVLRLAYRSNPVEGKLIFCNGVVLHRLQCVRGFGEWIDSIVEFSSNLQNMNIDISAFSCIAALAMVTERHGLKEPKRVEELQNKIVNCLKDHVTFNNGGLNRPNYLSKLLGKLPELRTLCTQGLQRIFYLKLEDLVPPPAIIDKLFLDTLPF
How it was run: as §1

[5] = biological target: NR5A1 221-461 Hormone_recep (domain begin residue: 221, domain end residue: 461), Q13285
Chain of NR5A1 221-461 Hormone_recep (domain begin residue: 221, domain end residue: 461), Q13285 (Q13285 whole entry): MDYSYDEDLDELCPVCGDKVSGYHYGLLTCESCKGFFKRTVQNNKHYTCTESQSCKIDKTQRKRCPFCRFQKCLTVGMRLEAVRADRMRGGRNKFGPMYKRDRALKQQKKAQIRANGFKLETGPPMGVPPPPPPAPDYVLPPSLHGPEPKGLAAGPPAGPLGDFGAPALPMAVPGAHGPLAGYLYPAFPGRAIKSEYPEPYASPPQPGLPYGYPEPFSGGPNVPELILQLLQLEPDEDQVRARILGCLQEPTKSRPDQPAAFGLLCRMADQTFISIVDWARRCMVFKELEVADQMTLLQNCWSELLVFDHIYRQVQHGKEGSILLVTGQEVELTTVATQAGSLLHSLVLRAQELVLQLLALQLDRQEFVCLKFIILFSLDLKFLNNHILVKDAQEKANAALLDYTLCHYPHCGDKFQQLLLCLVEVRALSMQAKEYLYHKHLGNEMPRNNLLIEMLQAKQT
How it was run: as §1

[6] = biological target: T5, NR1H3 204-447 Hormone_recep (domain begin residue: 204, domain end residue: 447), Q13133
T5 chain: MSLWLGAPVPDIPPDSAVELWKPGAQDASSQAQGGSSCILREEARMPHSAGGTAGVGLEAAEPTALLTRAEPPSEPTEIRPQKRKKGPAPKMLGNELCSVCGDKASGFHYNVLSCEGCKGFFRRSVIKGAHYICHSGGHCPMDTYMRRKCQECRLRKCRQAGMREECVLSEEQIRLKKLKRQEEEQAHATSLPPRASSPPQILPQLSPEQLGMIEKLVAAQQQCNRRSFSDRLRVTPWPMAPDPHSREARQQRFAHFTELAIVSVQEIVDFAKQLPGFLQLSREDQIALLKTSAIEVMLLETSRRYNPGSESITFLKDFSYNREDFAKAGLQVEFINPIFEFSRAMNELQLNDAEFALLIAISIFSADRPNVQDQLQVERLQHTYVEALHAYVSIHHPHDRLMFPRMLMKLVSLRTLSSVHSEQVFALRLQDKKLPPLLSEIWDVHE
How it was run: as §1

[7] = biological target: NR5A2 297-541 Hormone_recep (domain begin residue: 297, domain end residue: 541), O00482
Chain of NR5A2 297-541 Hormone_recep (domain begin residue: 297, domain end residue: 541), O00482 (O00482 whole entry): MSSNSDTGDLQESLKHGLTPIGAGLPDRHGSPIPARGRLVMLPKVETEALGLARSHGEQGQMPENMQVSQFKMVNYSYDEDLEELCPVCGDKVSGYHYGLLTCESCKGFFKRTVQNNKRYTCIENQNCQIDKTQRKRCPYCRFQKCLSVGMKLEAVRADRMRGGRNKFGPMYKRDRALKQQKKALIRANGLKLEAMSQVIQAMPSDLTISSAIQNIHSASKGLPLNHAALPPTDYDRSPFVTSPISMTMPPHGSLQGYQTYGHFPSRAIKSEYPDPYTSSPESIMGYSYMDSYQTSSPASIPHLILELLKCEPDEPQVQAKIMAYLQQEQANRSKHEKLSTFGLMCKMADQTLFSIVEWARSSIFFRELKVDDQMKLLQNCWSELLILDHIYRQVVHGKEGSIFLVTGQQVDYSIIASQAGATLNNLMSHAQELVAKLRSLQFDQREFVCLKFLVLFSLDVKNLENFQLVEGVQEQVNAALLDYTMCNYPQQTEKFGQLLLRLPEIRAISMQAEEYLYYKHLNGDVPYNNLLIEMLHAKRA
How it was run: as §1

[8] = biological target: T6, NR1H2 203-460 Hormone_recep (domain begin residue: 203, domain end residue: 460), P55055
T6 chain: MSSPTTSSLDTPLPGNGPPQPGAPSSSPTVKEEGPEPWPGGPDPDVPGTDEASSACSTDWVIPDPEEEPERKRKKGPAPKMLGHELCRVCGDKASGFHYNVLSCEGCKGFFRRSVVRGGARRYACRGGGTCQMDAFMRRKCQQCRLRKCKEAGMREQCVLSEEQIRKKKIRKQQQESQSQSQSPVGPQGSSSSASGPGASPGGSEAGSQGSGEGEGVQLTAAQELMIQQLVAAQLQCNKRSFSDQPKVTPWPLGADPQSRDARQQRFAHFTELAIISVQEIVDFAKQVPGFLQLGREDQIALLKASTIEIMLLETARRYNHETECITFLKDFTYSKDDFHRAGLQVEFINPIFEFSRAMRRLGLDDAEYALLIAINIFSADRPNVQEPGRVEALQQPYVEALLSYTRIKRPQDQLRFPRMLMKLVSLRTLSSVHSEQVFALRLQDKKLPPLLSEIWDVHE
How it was run: as §1

[9] = biological target: T7, NR1D2 386-579 Hormone_recep (domain begin residue: 386, domain end residue: 579), Q14995
T7 chain: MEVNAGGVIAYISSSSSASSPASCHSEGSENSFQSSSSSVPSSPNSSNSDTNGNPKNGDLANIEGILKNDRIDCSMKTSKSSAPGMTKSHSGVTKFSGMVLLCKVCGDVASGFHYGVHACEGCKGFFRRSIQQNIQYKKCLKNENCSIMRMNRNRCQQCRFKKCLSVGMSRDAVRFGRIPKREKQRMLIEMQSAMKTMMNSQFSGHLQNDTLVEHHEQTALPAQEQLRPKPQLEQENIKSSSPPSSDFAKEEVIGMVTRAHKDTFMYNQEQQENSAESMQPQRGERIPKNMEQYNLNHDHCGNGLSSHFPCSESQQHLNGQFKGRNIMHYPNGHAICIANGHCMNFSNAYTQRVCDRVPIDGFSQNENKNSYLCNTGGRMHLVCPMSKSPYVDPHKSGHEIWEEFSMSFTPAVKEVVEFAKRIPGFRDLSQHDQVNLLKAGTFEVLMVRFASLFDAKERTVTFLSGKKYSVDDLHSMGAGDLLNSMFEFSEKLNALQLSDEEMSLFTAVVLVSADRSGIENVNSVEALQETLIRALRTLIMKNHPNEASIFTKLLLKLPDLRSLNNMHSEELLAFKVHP
How it was run: as §1

B1: unnamed (peptide)
chain: TMMPIWSEGQWWWGHI
phage ELISA signal ratio [1]: 3.17

B2: unnamed (peptide)
chain: YWEHSNELDYWVEFIA
phage ELISA signal ratio [2]: 5.67
phage ELISA signal ratio [3]: 16.9

B3: unnamed (peptide)
chain: QPLPPPPPPSSIPAPA
phage ELISA signal ratio [2]: 5.2

B4: unnamed (peptide)
chain: QWSVEPWWHEMVIQGI
phage ELISA signal ratio [4]: 24.1

B5: unnamed (peptide)
chain: PYHDSWFYWPGLTEGV
phage ELISA signal ratio [5]: 5.49

B6: unnamed (peptide)
chain: QEWQAWMLSMEEGEMM
phage ELISA signal ratio [6]: 15.5

B7: unnamed (peptide)
chain: YPEIAWLQQMMQSDSR
phage ELISA signal ratio [6]: 28.4

B8: unnamed (peptide)
chain: QDEDVWWAWMMGLGME
phage ELISA signal ratio [6]: 8.99

B9: unnamed (peptide)
chain: LTMAQQFPYLWSALSN
phage ELISA signal ratio [7]: 11.2

B10: unnamed (peptide)
chain: DQPPPSYSVLTPDVAL
phage ELISA signal ratio [2]: 13.8

B11: unnamed (peptide)
chain: ESLWIIPSNAYWEQVM
phage ELISA signal ratio [8]: 17.3

B12: unnamed (peptide)
chain: ENLTALIMAFFSETIQ
phage ELISA signal ratio [9]: 9.19

B13: unnamed (peptide)
chain: WQDAWMQAMEQIYPPL
phage ELISA signal ratio [9]: 6.57

B14: unnamed (peptide)
chain: WVDEWTDVVQPMYYYD
phage ELISA signal ratio [2]: 18.3
